According to PubChem BioAssay (NCATS):
Results filed as inconclusive are left out. The source made the active and inactive calls. Calls follow the shape of the dose curve; as a rule, active = well fitted curve in the direction sought with a large enough effect; inconclusive = small, poorly fitted or top-dose-only effect, or another doubt; inactive = no such curve, though single readings can be large; an effect the other way counts as inactive or inconclusive.

Assays:
[1] = tested on: MCC-13; test: qHTS assay to identify novel small-molecules to repurpose for Merkel cell carcinoma treatment (AID 1296009); details: MCC and control cell lines, CellTiter-Glo viability, 72 h; series mostly up to 46 µM; also: nearly all actives have a fitted effect of over 60% in size; also: potency is read from the fitted curve at half-maximal effect
Method in brief: (§1)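 Cell viability, measured as CellTiter-Glo luminescence, was normalized between DMSO and no-cell wells. The cells had been exposed to 8- or 11-point compound dilutions for 72 hr at 37 degree celsius.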

[2] = tested on: MKL-1; test: as above; details: MCC and control cell lines, CellTiter-Glo viability, 72 h; series mostly up to 46 µM
Method in brief: as §1

[3] = tested on: MKL-2; test: as above; details: MCC and control cell lines, CellTiter-Glo viability, 72 h; series mostly up to 46 µM
Method in brief: as §1

[4] = tested on: UISO; test: as above; details: MCC and control cell lines, CellTiter-Glo viability, 72 h; series mostly up to 46 µM
Method in brief: as §1

[5] = tested on: WaGa; test: as above; details: MCC and control cell lines, CellTiter-Glo viability, 72 h; series mostly up to 46 µM
Method in brief: as §1

[6] = tested on: CAOV3; test: Primary qHTS to identify gynecologic anti-cancer compounds using libraries of approved drugs and bioactive compounds (AID 1345084); details: Gynecologic cancer cell panel viability, ATPlite luminescence, 48 h; series mostly up to 57.5 µM; also: nearly all actives have a fitted effect of over 55% in size
Method in brief: (§2)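 ATP-based viability (ATPlite), 1,000 cells/well, 16 h pre-incubation, 48 h compound at 37 C, 5% CO2, 15 min RT before read.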

[7] = tested on: CASKI; test: as above; details: Gynecologic cancer cell panel viability, ATPlite luminescence, 48 h; series mostly up to 57.5 µM
Method in brief: as §2

[8] = tested on: Es-2; test: as above; details: Gynecologic cancer cell panel viability, ATPlite luminescence, 48 h; series mostly up to 57.5 µM
Method in brief: as §2

[9] = tested on: HeLa; test: as above; details: Gynecologic cancer cell panel viability, ATPlite luminescence, 48 h; series mostly up to 57.5 µM
Method in brief: as §2

[10] = tested on: Hek293T; test: as above; details: Gynecologic cancer cell panel viability, ATPlite luminescence, 48 h, control line for the selectivity index; series mostly up to 57.5 µM
Method in brief: as §2

[11] = tested on: JEG-3; test: as above; details: Gynecologic cancer cell panel viability, ATPlite luminescence, 48 h; series mostly up to 57.5 µM
Method in brief: as §2

[12] = tested on: OV90; test: as above; details: Gynecologic cancer cell panel viability, ATPlite luminescence, 48 h; series mostly up to 57.5 µM
Method in brief: as §2

[13] = tested on: PA-1; test: as above; details: Gynecologic cancer cell panel viability, ATPlite luminescence, 48 h; series mostly up to 57.5 µM
Method in brief: as §2

[14] = tested on: SKOV3; test: as above; details: Gynecologic cancer cell panel viability, ATPlite luminescence, 48 h; series mostly up to 57.5 µM
Method in brief: as §2

[15] = tested on: Tov-21-G; test: as above; details: Gynecologic cancer cell panel viability, ATPlite luminescence, 48 h; series mostly up to 57.5 µM
Method in brief: as §2

[16] = tested on: Tov112D; test: as above; details: Gynecologic cancer cell panel viability, ATPlite luminescence, 48 h; series mostly up to 57.5 µM
Method in brief: as §2

[17] = Drug repurposing screens with cells derived from glioblastoma tumor samples (AID 1345199); details: GBM patient neurospheres viability, ATP luminescence, 48 h; also: nearly all actives have a fitted effect of over 40% in size
Method in brief: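 Primary testing used CD133+ neurospheres from four GBM patients, seven concentrations, 48 h exposure and ATP-based viability; confirmation added three slower-growing patient lines.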

[18] = tested on: MCC-26; test: qHTS assay to identify novel small-molecules to repurpose for Merkel cell carcinoma treatment (AID 1296009); details: MCC and control cell lines, CellTiter-Glo viability, 72 h; series mostly up to 46 µM; also: nearly all actives have a fitted effect of over 60% in size; also: potency is read from the fitted curve at half-maximal effect
Method in brief: as §1

[19] = tested on: NIH3T3; test: as above; details: MCC and control cell lines, CellTiter-Glo viability, 72 h; series mostly up to 44.8 µM
Method in brief: as §1

[20] = tested on: C33A; test: Primary qHTS to identify gynecologic anti-cancer compounds using libraries of approved drugs and bioactive compounds (AID 1345084); details: Gynecologic cancer cell panel viability, ATPlite luminescence, 48 h; series mostly up to 57.5 µM; also: nearly all actives have a fitted effect of over 55% in size
Method in brief: as §2
% is scaled to controls: 0 for no effect and ±100 for the full control effect.

CNC(=O)[C@H](Cc1ccccc1)NC(=O)[C@H](CC(C)C)[C@H](CSc1cccs1)C(=O)NO
inactive: Potency [1] | Potency [2] | Potency [3] | Potency [4]

CN1C(=O)C(Cc2c[nH]c3ccccc23)NC1=S (stereo not drawn)
inactive: Potency [1] | Potency [2] | Potency [3] | Potency [4] | Potency [5] | Potency [6] | Potency [7] | Potency [8] | Potency [9] | Potency [10] | Potency [11] | Potency [12] | Potency [13] | Potency [14] | Potency [15] | Potency [16]

OC[C@H]1O[C@@H](O[C@H]2[C@@H](O)[C@@](O)(CO)O[C@@H]2CO)[C@H](O)[C@@H](O)[C@@H]1O
inactive: Potency [1] | Potency [2] | Potency [3] | Potency [4] | Potency [5]

O=C(NCCCCN1CCOCC1)c1cc2ccccc2o1
inactive: Potency [1] | Potency [2] | Potency [3] | Potency [4] | Potency [5]

CCC[C@H](N[C@@H](C)C(=O)N1[C@@H]2CCCC[C@H]2C[C@H]1C(=O)O)C(=O)OCC
inactive: Potency [1] | Potency [2] | Potency [3] | Potency [4] | Potency [5] | activity, negative = cell killing ([17]; at 45.9 µM (top of the series), tumour line B) -14% | activity, negative = cell killing ([17]; at 45.9 µM (top of the series), tumour line D) -19.1% | activity, negative = cell killing ([17]; at 46 µM (top of the series), tumour line A) -33% | activity, negative = cell killing ([17]; at 46.1 µM (top of the series), tumour line C) -16.9%

O=C(O)CCC=CCC[C@@H]1[C@H](N2CCCCC2)[C@@H](O)C[C@@H]1OCc1ccc(-c2ccccc2)cc1
inactive: Potency [1] | Potency [2] | Potency [3] | Potency [4] | Potency [5]

CN1CC(=O)NC1=NC(=O)Nc1cccc(Cl)c1
inactive: Potency [1] | Potency [18] | Potency [4] | Potency [5]

CCC(=C(c1ccc(O)cc1)c1ccc(OCCNC)cc1)c1ccccc1
inactive: Potency [1] | Potency [2] | Potency [3] | Potency [4] | Potency [5]

O=C1C(c2c(O)[nH]c3ccccc23)=Nc2ccccc21
inactive: Potency [1] | Potency [2] | Potency [3] | Potency [19] | Potency [5] | Potency [20] | Potency [6] | Potency [7] | Potency [8] | Potency [9] | Potency [10] | Potency [11] | Potency [12] | Potency [13] | Potency [14] | Potency [15] | Potency [16]

CN(C)CCCNC(=O)c1ccc(-c2cc(O)c3ncccc3c2)cc1
inactive: Potency [1] | Potency [18] | Potency [20] | Potency [6] | Potency [7] | Potency [8] | Potency [9] | Potency [10] | Potency [11] | Potency [14]

N#Cc1ccc(Oc2ccc3c(c2)COB3O)cc1
inactive: Potency [1] | Potency [2] | Potency [3] | Potency [4] | Potency [5] | Potency [20] | Potency [6] | Potency [7] | Potency [8] | Potency [10] | Potency [11] | Potency [12] | Potency [13] | Potency [14] | Potency [15] | Potency [16]

Cc1cnc(-c2cc(N3CCN(C(=O)CCS(C)(=O)=O)CC3)ncc2Cl)c(C)c1
inactive: Potency [1] | Potency [2] | Potency [3] | Potency [19] | Potency [4] | Potency [5] | Potency [20] | Potency [7] | Potency [8] | Potency [9] | Potency [10] | Potency [11] | Potency [12] | Potency [13] | Potency [14] | Potency [15] | Potency [16]

CN(CC=CC#CC(C)(C)C)Cc1cccc2ccccc12
inactive: Potency [1] | Potency [2] | Potency [3] | Potency [4] | Potency [5]

C[C@H](c1ccc(F)cc1CCCC(=O)O)N(c1cc(F)ccc1F)S(=O)(=O)c1ccc(Cl)cc1
inactive: Potency [1] | Potency [2] | Potency [3] | Potency [4] | Potency [5] | Potency [20] | Potency [6] | Potency [7] | Potency [8] | Potency [9] | Potency [10] | Potency [11] | Potency [12] | Potency [15] | Potency [16]

Cn1cnc(-c2cc3nccc(Oc4ccc(NC(=S)NC(=O)Cc5ccccc5)cc4F)c3s2)c1
active: Potency [4] 18.7 µM
inactive: Potency [1] | Potency [2] | Potency [3] | Potency [5] | Potency [20] | Potency [7] | Potency [8] | Potency [10] | Potency [11] | Potency [12]

CC1CNc2c(cccc2S(=O)(=O)N[C@@H](CCCN=C(N)N)C(=O)N2CC[C@@H](C)C[C@@H]2C(=O)O)C1 (stereo partly drawn)
active: Potency [2] 16.6 µM | Potency [3] 3.72 µM | Potency [5] 4.69 µM
inactive: Potency [1] | Potency [4]

CN1CCC(COc2cnc(-c3cccc(Cn4nc(-c5cccc(C#N)c5)ccc4=O)c3)nc2)CC1
inactive: Potency [1] | Potency [18] | Potency [4] | Potency [5] | Potency [20] | Potency [7] | Potency [8] | Potency [9] | Potency [10] | Potency [12] | Potency [13] | Potency [14] | Potency [15] | Potency [16]

CCN(CCO)CCCOc1ccc2c(Nc3cc(CC(=O)Nc4cccc(F)c4)[nH]n3)ncnc2c1
inactive: Potency [1] | Potency [18] | Potency [4] | Potency [20] | Potency [8] | Potency [9] | Potency [10] | Potency [11] | Potency [14] | Potency [15]
